# Measurements: PubChem BioAssay AID430 (Sanford-Burnham Center for Chemical Genomics, 2006)
# About 1,100 (1.7%) of roughly 63,000 compounds were called active. This excerpt belongs to a sample that is enriched for actives. Potency and affinity values are given separately. Unmarked numbers belong to inactive results. No stated cut-off is given here; in the data, active means cytotoxicity above about 50%; inactive means the rest.
# Experiment: HPDE-C7 pancreatic duct cell viability loss – fluorescence, HTS (AID 430);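 further: cells exposed to compound for 48 hours before viability readout; 0% = vehicle and 100% = reference cytotoxic drug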
# Settings: HPDE-C7 pancreatic duct cells viability, at 10 µM, active compounds read high
row,SMILES,cytotoxicity
1,C(=C\c1ccccc1)/CN1CCN(C(c2ccccc2)c2ccccc2)CC1,13%
2,COc1cc(-c2nnc3sc(-c4cccs4)nn23)cc(OC)c1OC,75.8% (active)
3,CC(=O)Nc1ccc(S(=O)(=O)N(CC(=O)O)Cc2ccccc2)cc1,-8.5%
4,CCCCc1ccc(NC(=O)COCC)cc1,-12.8%
5,Cc1nc2ccccc2c(=O)n1/N=C/c1ccc(O)cc1,33.8%
6,COc1ccccc1-c1cc(C(=O)NC(C)C)no1,-2.5%
7,COc1ccc(-c2nnc3sc(-c4c(OC)cccc4OC)nn23)cc1,10.9%
8,Cn1c(=O)c2c(ncn2CC(=O)N2CCN(c3ccc(F)cc3)CC2)n(C)c1=O,4.3%
9,Cn1cccc1Cc1nnc(SCC(=O)NCC2CCCO2)n1-c1ccc(F)cc1 (stereo not given),0.9%
10,Cn1c(=O)c2c(nc(N3CCCCC3)n2CCSc2nc3ccccc3o2)n(C)c1=O,-14.5%
11,CCCCP(=O)(CCCC)Cc1ccccc1O,-0.6%
12,c1ccc(-n2ncc3c(NCc4ccco4)ncnc32)cc1,1.4%
13,COc1ccc(-c2noc(COc3ccc(C)c(C)c3)n2)cc1OC,3.4%
14,CC(C)OC(=O)c1c(NC(=O)c2cccs2)sc2c1CCCC2,9.8%
15,COc1ccc(N2CCN(C(=O)CSc3ccccc3N)CC2)cc1,-6.2%
16,COCCN1CSC(=S)N(Cc2ccco2)C1,50.6% (active)
17,COC(=O)c1ccc(C)c(NS(=O)(=O)c2ccc3c(c2)OCCO3)c1,62.8% (active)
18,Cc1ccc(SCc2cn3c(C)csc3n2)cc1,-10.2%
19,O=C(NCc1cccnc1)C1CC(c2ccc(F)cc2)=NO1 (stereo not given),-10.8%
20,CN(C)Cc1c(O)ccc2occ(C(=O)c3ccccc3)c12,6.4%

row,SMILES,cytotoxicity
1,Cn1c(=O)[nH]c(=O)c2c1nc(CN1CCN(c3cccc(Cl)c3)CC1)n2Cc1ccccc1Cl,-3.5%
2,O=C(CCNS(=O)(=O)c1cccs1)NCc1ccco1,-2.8%
3,COc1ccc(Cc2nc(-c3ccc(NC(=O)c4cccnc4)cc3)no2)cc1,27.4%
4,CCCCOc1ccccc1C1CC(=O)NC2=C1C(=O)CCC2 (stereo not given),71.2% (active)
5,O=C(COC(=O)c1ccccc1NC(=O)c1ccco1)Nc1ccc2c(c1)OCO2,-13.5%
6,Cn1cc(C(=O)NC2CCCCCC2)c(=O)c2cc(S(=O)(=O)N3CCCC3)ccc21,-2.6%
7,COC(=O)c1[nH]c2ccccc2c1NC(=O)CN1CCN(c2cccc(Cl)c2)CC1,0.5%
8,COc1ccccc1C(=O)Oc1cc(N)n(S(=O)(=O)c2ccc(C)cc2)n1,-1.2%
9,COc1ccc2[nH]c3c(N4CCN(Cc5ccc6c(c5)OCO6)CC4)ncnc3c2c1,50.6% (active)
10,O=S(=O)(Nc1ccc2c(c1)OCCO2)c1cccc2cccnc12,-0.7%
11,CC(=O)OC[C@H]1O[C@@H](n2ccc(=O)[nH]c2=S)C(OC(C)=O)C1OC(C)=O (stereo not given in full),-1%
12,COC(=O)c1c(F)c(F)c(NCCO)c(F)c1F,-3.7%
13,Cc1ccccc1-n1c(C)nc2ccccc21,-11.6%
14,O=S(=O)(NCCOc1ccc(F)cc1)c1ccc2c(c1)OCCO2,-5.3%
15,Cc1csc(NC(=O)c2sc3nc(-c4cccs4)ccc3c2N)n1,60.5% (active)
16,Cc1csc(NC(=O)CSc2nc(C)nc3c2c(=O)n(C)c(=O)n3C)n1,-1.2%
17,CCOC(=O)c1[nH]c(C)c(C(=O)N2CCN(C(=O)c3ccco3)CC2)c1C,-21.3%
18,Cc1c(C(=O)N(Cc2cccs2)C2CCS(=O)(=O)C2)oc2ccccc12 (stereo not given),-22.1%
19,O=C(Nc1ccccc1)N(CCN1CCOCC1)Cc1ccccc1F,-7.5%
20,O=C1CC(c2ccco2)CC(O)=C1C=Nc1cc(Cl)ccc1O (stereo not given),55.5% (active)

row,SMILES,cytotoxicity
1,COc1ccc(-c2[nH]ncc2-c2cnc(C)s2)c(O)c1,6.4%
2,CC1(C)CC(=O)C2=C(C1)N(c1cccc(O)c1)C1=C(C2)C(=O)CC(C)(C)C1,59.8% (active)
3,Cc1c(S(=O)(=O)N2CCN(c3cccc(C(F)(F)F)c3)CC2)c(=O)n(C)c(=O)n1C,5.2%
4,O=C(OCc1nnc(-c2ccccc2)o1)c1cc(=O)c2ccccc2o1,1.2%
5,COc1ccc(NC(=O)CN(C)S(=O)(=O)c2cccc3cccnc23)cc1,-4.1%
6,CCOc1cc(NC(=O)c2ccco2)c(OCC)cc1NC(=O)Cc1cccc(OC)c1,-10.3%
7,CCOC(=O)C1=C(N)n2c(s/c(=C\c3ccco3)c2=O)=C(C(=O)OC(C)C)C1c1ccco1 (stereo not given),-11.9%
8,S=C(N=Nc1ccccc1)NNc1ccccc1,58.8% (active)
9,Cc1nnc(SCC(=O)Nc2cc(C(F)(F)F)ccc2N2CCOCC2)o1,12.9%
10,CCCCC(=O)O[C@]1(C(=O)CO)CC[C@H]2[C@@H]3CCC4=CC(=O)CC[C@]4(C)[C@H]3[C@@H](O)C[C@@]21C,8.3%
11,COC(=O)CSc1ncnc2c1sc1nc(-c3ccco3)c3c(c12)CC(C)(C)OC3,15%
12,COC(=O)c1c(C)nn(-c2ccccc2)c1N,4.7%
13,COc1cc(Br)cc(/C=N/c2ncn[nH]2)c1O,88.6% (active)
14,CCOC(=O)N1CCN(CC(=O)Nc2cc(OCC)ccc2OCC)CC1,-9.8%
15,COc1cccc(C2=CC(c3ccc(N(C)C)cc3)n3ncnc3N2)c1 (stereo not given),-4.9%
16,Cn1c(=O)c2c(nc(SCC(=O)NC3CCCCC3)n2C)n(C)c1=O,-18.4%
17,Cc1ccc(C(=O)C2=C(O)C(=O)N(CCCN3CCOCC3)C23C(=O)N(C)c2ccccc23)o1 (stereo not given),-20.1%
18,CSc1nc(SCC(=O)NCc2ccco2)c2c3c(sc2n1)COC(C)(C)C3,51% (active)
19,O=C(Nc1ccc2c(c1)OCO2)C(c1ccc(Cl)cc1)N1CCC2(CC1)OCCO2 (stereo not given),4.2%
20,CC(=O)Nc1ccc(NC(=O)Oc2ccccc2)cc1,-2%
